Data on 48 compounds can be found in PubChem BioAssay AID1851 (National Center for Advancing Translational Sciences (NCATS), 2009).

By AC50 is commonly meant the concentration giving half of the maximal activity seen.

Out of some 16,000 compounds screened, about 5,800 (36%) were called active. Roughly 23% stayed inconclusive and do not appear here. The list shows a part of the results. Values without a mark were called inactive. Calls come from the whole dose curve; as a rule, active = well fitted curve in the direction sought with a large enough effect; inconclusive = small, poorly fitted or top-dose-only effect, or effect the other way; inactive = no such curve, though single readings can be large or run the other way.
% is set by controls: 0 for no effect and ±100 for the full control effect.

In this assay the target is Cytochrome P450 2C19 (Homo sapiens) (UniProt P33261). Briefly: Cytochrome panel assay with activity outcomes. The following applies: recombinant CYP, pro-luciferin dealkylation, luminescence, p450-cyp2c19; series mostly up to 57.1 µM; activity, negative = inhibition: at the top concentration.
Chain of Cytochrome P450 2C19 (Homo sapiens) (P33261 whole entry, looked up): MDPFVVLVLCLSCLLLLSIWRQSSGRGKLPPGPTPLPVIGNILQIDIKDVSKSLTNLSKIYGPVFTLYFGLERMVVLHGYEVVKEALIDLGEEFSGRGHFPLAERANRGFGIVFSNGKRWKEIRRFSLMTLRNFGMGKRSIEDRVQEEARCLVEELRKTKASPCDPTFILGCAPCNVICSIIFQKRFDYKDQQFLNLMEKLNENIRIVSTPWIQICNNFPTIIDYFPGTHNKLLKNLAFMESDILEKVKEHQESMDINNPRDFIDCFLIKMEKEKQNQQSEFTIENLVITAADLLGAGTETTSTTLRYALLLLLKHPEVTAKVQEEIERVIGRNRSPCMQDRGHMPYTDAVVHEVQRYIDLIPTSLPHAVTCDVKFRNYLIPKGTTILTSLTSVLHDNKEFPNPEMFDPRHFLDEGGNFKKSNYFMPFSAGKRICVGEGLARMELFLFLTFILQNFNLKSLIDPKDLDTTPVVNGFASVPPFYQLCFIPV
For `O=S(=O)(C[C@H](O)C(Cl)(Cl)Cl)NNc1ccccc1`, the activity, negative = inhibition was -25.2% [at 11.4 µM].

On to `CCCS(=O)(=O)N1CCCC(C(=O)NCCN2CCC(Cc3ccccc3)CC2)C1` (stereo not drawn), for which the “activity, negative = inhibition” value was -20.6%.

As for `Cc1noc(C)c1C(=O)N1CCC2(CCCN(Cc3ccc(C#N)cc3)C2)CC1`, the “activity, negative = inhibition” value was -20.6%.

As to `Cc1cccc(NC(=O)C2(c3ccc([N+](=O)[O-])cc3)CCCC2)c1`, the AC50 is 0.891 µM (active).

`COC(=O)[C@H](C)NC(=O)C/C=C\[C@@H](C)[C@H]1C=C[C@H](O)[C@@H](CO)O1`: the activity, negative = inhibition is -2.78% [at 11.4 µM].

Turning to `C[C@@H](N)C(=O)O`, the “activity, negative = inhibition” value is -2.97%.

On to `Cc1ccccc1OC1C(=O)N(Cc2ccc3c(c2)OCO3)C1c1sccc1C` (stereo not drawn), for which the AC50 is 1.12 µM (active).

`CCn1c(SCc2ccc(C(=O)Nc3nccs3)cc2)nnc1-c1ccc(NC(C)=O)cc1`: the AC50 is 5.01 µM (active).

Take `COc1ncc2nc(-c3ccccc3)c(=O)n(-c3ccccc3)c2n1`: the “activity, negative = inhibition” value is -27.6%.

Take `COc1ccc(N2C(=O)NC(NC(=O)c3ccncc3)(C(F)(F)F)C2=O)cc1` (stereo not drawn): the AC50 is 6.31 µM (active).

With `COc1cccc(NC(=O)COC(=O)c2c3c(nc4ccccc24)CCC(C)C3)c1` (stereo not drawn), the AC50 is 3.98 µM (active).

For the compound `N#C/C(=C\c1ccc(O)c(O)c1)C(=O)OCCc1cccs1`, the AC50 was 6.31 µM (active).

Consider `CSc1ccc(CNc2ccc(C)c(C)c2)cc1`, for which the AC50 was 0.0316 µM (active).

For the compound `COC(=O)COc1ccsc1C(=O)OC`, the AC50 result was “inactive”.

With `C=CCNC(=O)C1CCN(S(=O)(=O)CC)CC1`, the “activity, negative = inhibition” value is -20.8%.

For `Cn1cc(C(=O)OCC2CCN(CCNS(C)(=O)=O)CC2)c2ccccc21`, the “activity, negative = inhibition” value was -2.19%.

`N#Cc1cccc(-c2nc(NCc3cccnc3)c3ccccc3n2)c1`: the “activity, negative = inhibition” value was -27.2%.

In the case of `Clc1ccccc1-c1cncnc1NCc1cccs1`, the concentration at half-maximal activity (AC50) was 1.58 µM (active).

Regarding `COc1ccc(C(=O)NNC(=O)CSc2nnc(COc3ccc4ccccc4c3)n2C)cc1`, the “activity, negative = inhibition” value is -23.2%.

Take `CC(=O)NCCNc1nc(-c2ccc(C(=O)N(C)C)cc2)nc2ccccc12`: the “activity, negative = inhibition” value was 8.27%.

In the case of `Cc1ccc2nc(NC(=O)CSc3nc4c(c(=O)n3C)SC(C)C4)sc2c1` (stereo not drawn), the AC50 was 5.62 µM (active).

For the compound `CNc1nc(-c2ccoc2)nc2ccccc12`, the “activity, negative = inhibition” value is -19.4%.

On to `O=S(=O)(c1ccc(F)cc1)n1ccc(-c2cnc(-c3ccccc3)s2)n1`, for which the AC50 is 8.91 µM (active).

Consider `CS(=O)(=O)Nc1cccc(-c2nc(N3CCOCC3)c3ccccc3n2)c1`, for which the “activity, negative = inhibition” value is -36.3%.

As to `COCCn1c(=O)cnc2cnc(Oc3ccccc3)nc21`, the AC50 was 10 µM (active).

On to `CN1C(=C2C(=O)OC(C)(C)OC2=O)Sc2ccccc21`, for which the AC50 is 1 µM (active).

`COc1ccc(C(=O)NC(=S)NCc2ccccc2)cc1`: the AC50 was 5.01 µM (active).

For `CC(CC(=O)O)CC(=O)Nc1ccc(S(N)(=O)=O)cc1` (stereo not drawn), the “activity, negative = inhibition” value is -18%.

As for `Cn1c(SCC(=O)N/N=C/C=C\c2ccco2)nc2ccccc21`, the AC50 was 14.1 µM (active).

On to `CC(C)OC(=O)C(C#N)c1nc2ccccc2nc1N1CCN(Cc2ccccc2)CC1` (stereo not drawn), for which the AC50 is 0.00562 µM (active).

Take `COC(=O)c1c(-c2cc(OC)c(OC)c(OC)c2)c2ccnc(OCc3ncccn3)c2c(=O)n1Cc1ccnc(C)c1`: the “activity, negative = inhibition” value was -37.4%.

As to `COc1ccccc1OCCCOc1ccc([N+](=O)[O-])cc1Cl`, the AC50 was 0.316 µM (active).

With `COC(=O)c1sccc1NC(=O)CN(C)NS(=O)(=O)c1ccc(F)cc1`, the AC50 was 14.1 µM (active).

In the case of `COc1cc2nc(SCc3ccc(Cl)cc3Cl)n(Cc3cccs3)c(=N)c2cc1OC`, the concentration at half-maximal activity (AC50) is 2.51 µM (active).

As for `CC(=O)NCCNc1cc(-c2ccccc2CN(C)C)ncn1`, the “activity, negative = inhibition” value is -7.92%.

Consider `CCNc1ncc2nc(CCc3ccccc3)c(=O)n(Cc3cccc(OC)c3)c2n1`, for which the AC50 is 6.31 µM (active).

For the compound `CCc1ccccc1NC(=O)C(C)n1nc([N+](=O)[O-])c(Br)c1C` (stereo not drawn), the AC50 is 2.51 µM (active).

With `Cc1ccc(Nc2c([N+](=O)[O-])ccc3c2=NC2(CCCCC2)N=3)cc1`, the AC50 was 2.82 µM (active).

Take `O=c1c(-c2ccccc2)nc2cnc(N3CCNCC3)nc2n1-c1ccccc1`: the “activity, negative = inhibition” value is -29.6%.

As to `COC(=O)c1cccc(NC(=O)CCCOc2ccccc2)c1`, the half-maximal activity concentration (AC50) is 2.24 µM (active).

As to `Cn1cccc1C(=O)N1CCC2(CC1)CCN(c1ncccn1)CC2`, the “activity, negative = inhibition” value was -26.1%.

Consider `CN(C)c1ccc(-c2cncnc2NCc2ccccc2)cc1`, for which the AC50 is 0.398 µM (active).

For the compound `COC(=O)CCSc1cc([N+](=O)[O-])cc2c1c(C1OCCS1)nn2-c1ccccc1` (stereo not drawn), the AC50 is 25.1 µM (active).

Regarding `CC(=O)N1CCC2(CC1)CN(Cc1ccccc1)C2`, the “activity, negative = inhibition” value is 8.15%.

Regarding `CCN1C(=O)[C@H]2[C@H]3[C@H](O)[C@H](O)C/C(=N/OCC(C)C)[C@H]3CC[C@@H]2C1=O`, the activity, negative = inhibition is 28.2% [at 11.4 µM].

With `COc1cnc(-c2ccccn2)nc1Oc1ccc(Cl)c2ccccc12`, the AC50 was 14.1 µM (active).

Take `COc1ccc(NC(=O)N2CCCC3(CCN(C(=O)c4cccc(F)c4)CC3)C2)cc1`: the “activity, negative = inhibition” value is -15.7%.

As for `COc1cc(O)c2c(O)c3c(c4c2c1[C@@]1(C4)C(C)=CCCC1(C)C)[C@H](O)[C@@]1(O)CC(=O)C(C(N)=O)=C(O)[C@]1(O)C3=O`, the AC50 is 2.51 µM (active).
